Among the data in PubChem BioAssay AID2625 (National Center for Advancing Translational Sciences (NCATS), 2010) are outcome values, retold here.

Results filed as inconclusive are left out. Active and inactive are the calls of the source. Calls come from the whole dose curve; as a rule, active = well fitted curve in the direction sought with a large enough effect; inconclusive = small, poorly fitted or top-dose-only effect, or effect the other way, or another doubt; inactive = no such curve, though single readings can be large or run the other way.

For this assay, the target named is Pyruvate kinase PKLR (Homo sapiens) (UniProt P30613). As to the kind of experiment: Secondary LDH Assay for Activators of Human Liver Pyruvate Kinase: for Probe SAR. The note with it: purified hPK-L, LDH-coupled NADH fluorescence kinetic; series mostly up to 58.2 µM. The method, boiled down:
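Kinetic LDH-coupled read-out: NADH fluorescence loss followed every 30 s for 3–6 min gave initial rates. Reaction: 10 nM human liver PK, 0.1 mM PEP, 4 mM ADP, 0.2 mM NADH, 50 mM Tris-Cl pH 8.0; activation normalised to fructose-bis-phosphate.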

Pyruvate kinase PKLR (Homo sapiens), sequence (P30613 whole entry, looked up): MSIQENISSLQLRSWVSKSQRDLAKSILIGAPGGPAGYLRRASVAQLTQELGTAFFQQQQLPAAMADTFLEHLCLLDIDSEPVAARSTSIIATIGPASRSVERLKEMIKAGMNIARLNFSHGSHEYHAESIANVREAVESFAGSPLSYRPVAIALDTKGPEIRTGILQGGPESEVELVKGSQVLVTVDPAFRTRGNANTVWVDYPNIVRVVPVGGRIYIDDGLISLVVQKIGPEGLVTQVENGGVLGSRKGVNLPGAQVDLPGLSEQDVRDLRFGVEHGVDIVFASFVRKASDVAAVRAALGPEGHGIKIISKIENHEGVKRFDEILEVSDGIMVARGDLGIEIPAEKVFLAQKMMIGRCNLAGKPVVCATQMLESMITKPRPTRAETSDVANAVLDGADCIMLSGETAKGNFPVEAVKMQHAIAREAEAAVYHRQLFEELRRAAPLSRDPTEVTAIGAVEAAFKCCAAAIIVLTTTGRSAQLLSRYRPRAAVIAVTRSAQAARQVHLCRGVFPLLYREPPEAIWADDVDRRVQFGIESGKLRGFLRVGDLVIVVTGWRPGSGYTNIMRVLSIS

For the compound `O=C1c2ccccc2C(=O)N1c1nccs1`, the compound was called inactive.
Then `Cc1cc(NS(=O)(=O)c2ccc3c(c2)CCC(=O)N3)ccc1Cl`, with “inactive”; and `Cc1ccc(NS(=O)(=O)c2cc3c(cc2Cl)NC(=O)CO3)cc1C`, with “inactive”.
On to `O=C1c2ccccc2C(=O)N1Cc1ccccn1`, for which the call was inactive.
As for `O=C1c2ccccc2C(=O)N1c1cccc2ncccc12`, the compound was classed as inactive.
The same measure for `Cc1ccc(NS(=O)(=O)c2ccc3c(c2)C(Cl)(Cl)C(=O)N3)cc1C`: “inactive”.
